Results filed as inconclusive are left out. A call without a number means that no potency is given here. Activity calls are given as the source filed them. The call rests on the fitted dose curve; in most records, active means well fitted cell-killing curve with a large enough effect; inconclusive means small, poorly fitted or top-dose-only effect, or effect the other way; inactive means flat fitted curve, though single readings scatter.
Potency means the concentration at half of the fitted maximal effect.

The assay deals with Es-2. In words: Primary qHTS to identify gynecologic anti-cancer compounds using libraries of approved drugs and bioactive compounds (AID 1345084). Further: nearly all actives have a fitted effect of over 55% in size. The settings on record: Gynecologic cancer cell panel viability, ATPlite luminescence, 48 h; series mostly up to 57.5 µM. A digest of the protocol: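 Cells, 1,000 per well, were allowed to settle for 16 h at 37 C before compound addition. Five concentrations were tested for 48 h, and viability was read by ATPlite luminescence after 15 min at room temperature.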
Turning to `CN(C)[C@@H]1C(=O)C(C(N)=O)=C(O)[C@@]2(O)C(=O)C3=C(O)c4c(O)ccc(Cl)c4[C@@](C)(O)C3C[C@@H]12` (stereo partly specified), the Potency entry is “inactive”.

With `CC(C)[C@H](NC(=O)c1nn(Cc2ccc(F)cc2)c2ccccc12)C(N)=O`, the Potency entry is “inactive”.

Consider `CN1CCCCC1Cn1cc(C(=O)c2cc([N+](=O)[O-])ccc2I)c2ccccc21` (stereo unspecified), for which the Potency result is “inactive”.

On to `CC12CCC3C(C1)c1c(cc(O)c(C(=O)c4ccccc4)c1OC3(C)C)O2` (stereo unspecified), for which the Potency entry is “inactive”.

As for `CN1C(=O)[C@@H](Cc2c[nH]c3ccccc23)N=C(c2ccccc2F)c2ccccc21`, the Potency result was “inactive”.

As for `C#C[C@]1(O)CC[C@H]2[C@@H]3CC[C@H]4Cc5nc6nc7ccccc7n6cc5C[C@]4(C)[C@H]3CC[C@@]21C`, the Potency entry is “inactive”.

Take `CC(C)[C@H]1OC(=O)[C@H](Cc2ccccc2)N(C)C(=O)[C@@H](C(C)C)OC(=O)[C@H](Cc2ccccc2)N(C)C(=O)[C@@H](C(C)C)OC(=O)[C@H](Cc2ccccc2)N(C)C1=O`: the Potency result is “inactive”.

For `CCC1C2CC3C4N(C)c5ccccc5C45CC(C2C5O)N3C1O` (stereo unspecified), the Potency result was “inactive”.

In the case of `CCCCCCC1C(=O)O[C@H](C)[C@H](NC(=O)c2cccc(NC=O)c2O)C(=O)O[C@@H](C)[C@@H]1OC(=O)CC(C)C` (stereo partly specified), the Potency is 0.355 µM (active).

With `C[C@@H]1O[C@@H](OC2CCC3(C=O)C(CCC4C3CCC3(C)C(C5=CC(=O)OC5)C(O)CC43O)C2)[C@H](O)[C@H](O)[C@H]1O[C@@H]1O[C@H](CO)[C@@H](O)[C@H](O)[C@H]1O` (stereo partly specified), the Potency is 6.31 µM (active).

Consider `CCN1C[C@]2(COC)CC[C@H](O)[C@@]34C5C[C@@H]6[C@@H](OC)C[C@@](OC(C)=O)(C5[C@@H]6OC(C)=O)[C@H]([C@H](OC)C23)[C@@H]14` (stereo partly specified), for which the Potency result was “inactive”.

For `C[C@]12CC[C@H](O)C[C@@]1(O)CC[C@@H]1[C@@H]2CC[C@]2(C)[C@@H](c3ccc(=O)oc3)CC[C@]12O`, the Potency entry was “inactive”.

In the case of `CN1C(=O)N(c2ccc(C#N)c(C(F)(F)F)c2)C(=O)[C@@]1(CO)c1ccccc1`, the Potency entry is “inactive”.

As for `CC(=O)O[C@H]1C[C@]2(O)[C@@H]3CC[C@@H]4C[C@@H](O)CC[C@]4(C)[C@H]3CC[C@]2(C)[C@H]1c1ccc(=O)oc1`, the Potency is 0.1 µM (active).

In the case of `CCCCCn1cc(C(=O)Oc2cccc3cccnc23)c2ccccc21`, the Potency entry is “inactive”.

In the case of `CN=C(NS(=O)(=O)c1ccc(Cl)cc1)N1C[C@H](c2ccccc2)C(c2ccc(Cl)cc2)=N1`, the Potency result was “inactive”.

Take `COC1CC(O[C@H]2CC[C@@]3(C)C(CCC4C3CC[C@]3(C)C(C5=CC(=O)OC5)CCC43O)C2)OC(C)C1OC1OC(COC2OC(CO)C(O)C(O)C2O)C(O)C(O)C1O` (stereo partly specified): the Potency is 3.16 µM (active).

`CN1Cc2c(ccc3c2OCO3)[C@@H]2[C@H]1c1cc3c(cc1C[C@@H]2O)OCO3`: the Potency was 4.47 µM (active).

For the compound `CN(Cc1cccc(-c2ccncc2)c1)C(=O)Oc1ccc(-c2ccc(C(N)=O)cc2)cc1`, the Potency result was “inactive”.

With `CC1=CC2OC3CC(O)[C@](C)([C@@]2(C)C(O)C1=O)[C@]31CO1` (stereo partly specified), the Potency is 8.91 µM (active).

For the compound `CN(C(=O)C(c1ccccc1)c1ccccc1)[C@H](CN1CC[C@H](O)C1)c1ccccc1`, the Potency entry was “inactive”.

For the compound `COC(=O)C12C(=O)C(C)(O)C(=O)C1(C)C(C)=CC1C34CCC(OC3=O)C(C)(C)C4CCC12C` (stereo unspecified), the Potency entry is “inactive”.

For `CCOc1ccc(Oc2ccc(OCc3cc(F)ccc3F)cc2)c(N)c1`, the Potency entry was “inactive”.

For `Cc1ccc2c(c1)[C@H]1CN(C)CC[C@H]1N2C(=O)CSc1nnnn1-c1ccc(Cl)cc1`, the Potency entry was “inactive”.

With `C=C1C2(C)CC3C(C)(O)C4=CC(=O)OC(C)(C)C4=CCC3(C)C13C(=O)OC(C)C3(O)C2=O` (stereo unspecified), the Potency entry was “inactive”.

`CCCN(CCC)[C@@H]1CCc2ccc3[nH]c(C#N)cc3c2C1`: the Potency result was “inactive”.

For `C[C@]12CC[C@H](O)C[C@@H]1CC[C@@H]1[C@@H]2CC[C@]2(C)[C@@H](C3=CC(=O)OC3)CC[C@]12O`, the Potency was 8.91 µM (active).

As for `c1ccc([C@@H]2C[C@H]2NC2CCNCC2)cc1`, the Potency result was “inactive”.

In the case of `CC(=O)OC[C@]12[C@H](OC(C)=O)C(=O)[C@@H]3[C@@H](O)[C@@]14O[C@@]3(C)COC(=O)c1cccnc1[C@@H](C)[C@H](C)C(=O)O[C@@H]([C@H](OC(C)=O)[C@@H]2OC(C)=O)[C@]4(C)O`, the Potency result is “inactive”.

With `Cc1c(N[C@@H](c2nnc(-c3ccc(C#N)cc3)o2)[C@H](C)O)ccc(C#N)c1Cl`, the Potency entry is “inactive”.

For `COc1ccc2c(c1)c(CCN(C)C)cn2S(=O)(=O)c1ccccc1`, the Potency entry is “inactive”.

The values above are taken from PubChem BioAssay (NCATS).
